Data: PubChem BioAssay AID588358 (NMMLSC, 2011)
Hit rate of the full screen: of about 310,000 compounds, about 1,500 (0.48%) were called active. Shown is part of a subset that was picked to be rich in actives. A number with no mark means an inactive call.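 Rule for the calls: active = binding more than 3 SD below its plate's average and above zero; inconclusive = below that plate limit but binding exactly zero; inactive = the rest.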

Target: Desmoglein-3 (Homo sapiens) (UniProt P32926)
Experiment: blockers of anti-DSG3 scFv binding – biochemical, bead-based, flow cytometry, scFv-GFP, primary screen (AID 588358);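 note: hits lower antibody fragment binding to DSG3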
Conditions: DSG3-coupled beads, at 10 µM, hits give low values

Sequence of Desmoglein-3 (Homo sapiens) (P32926 whole entry, looked up, the tested form may be a part): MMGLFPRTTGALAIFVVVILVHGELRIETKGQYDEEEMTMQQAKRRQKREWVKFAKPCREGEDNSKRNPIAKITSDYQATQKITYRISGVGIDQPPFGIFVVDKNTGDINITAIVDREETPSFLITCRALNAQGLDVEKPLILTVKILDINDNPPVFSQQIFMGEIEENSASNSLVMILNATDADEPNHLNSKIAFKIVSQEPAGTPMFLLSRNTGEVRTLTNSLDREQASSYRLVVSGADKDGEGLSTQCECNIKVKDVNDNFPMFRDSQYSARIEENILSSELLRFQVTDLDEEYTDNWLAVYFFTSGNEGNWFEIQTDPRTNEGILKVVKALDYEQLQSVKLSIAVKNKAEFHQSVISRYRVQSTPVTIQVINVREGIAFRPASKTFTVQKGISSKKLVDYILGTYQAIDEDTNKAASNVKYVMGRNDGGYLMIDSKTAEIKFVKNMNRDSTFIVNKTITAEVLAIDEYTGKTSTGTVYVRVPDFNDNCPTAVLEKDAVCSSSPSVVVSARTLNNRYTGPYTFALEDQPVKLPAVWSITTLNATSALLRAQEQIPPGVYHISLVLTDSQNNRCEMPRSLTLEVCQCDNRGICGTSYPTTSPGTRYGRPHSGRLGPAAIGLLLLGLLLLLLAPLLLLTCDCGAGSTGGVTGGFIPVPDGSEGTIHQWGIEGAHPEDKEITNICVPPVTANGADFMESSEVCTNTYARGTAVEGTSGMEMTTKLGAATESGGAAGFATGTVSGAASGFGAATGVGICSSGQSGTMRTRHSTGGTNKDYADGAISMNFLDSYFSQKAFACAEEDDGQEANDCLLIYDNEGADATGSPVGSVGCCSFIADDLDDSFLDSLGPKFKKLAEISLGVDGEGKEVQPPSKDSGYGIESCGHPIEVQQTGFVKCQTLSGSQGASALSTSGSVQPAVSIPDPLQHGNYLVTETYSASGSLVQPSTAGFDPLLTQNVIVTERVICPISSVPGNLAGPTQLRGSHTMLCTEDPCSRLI

SMILES	binding (percent of control)
CN(CC(=O)Nc1ccccc1[N+](=O)[O-])Cc1ccc(Br)cc1	104% (active)
CCN(CC)C(=O)C1=C(C)N(Cc2ccccc2)C(=O)C(CC(=O)NC(c2ccccc2)c2ccccc2)C1 (stereo not given)	107%
COc1ccccc1NC(=O)C(CC(=O)O)Cc1cc(C)cc(C)c1 (stereo not given)	96.8%
O=C(O)C1CCCN1c1nc(Cl)ccc1[N+](=O)[O-] (stereo not given)	90.2%
CCOc1ccc(/C=C2\SC(=S)N(NC(=O)c3ccncc3)C2=O)cc1OC	106%
Cc1ccc(OCCNC(=O)CCNS(=O)(=O)c2ccc(Br)cc2)cc1	107%
Cc1ccc(NC(=O)c2sc3nc(N)c(C#N)cc3c2N)cc1	99.5%
O=C(NC(Cc1ccccc1)C(=O)N1CCCC(C(F)(F)F)C1)c1ccccc1 (stereo not given)	93.4%
CCc1c(N=O)c(-c2ccccc2)n(O)[n+]1[O-]	95.9%
COCCn1c(SCC(=O)Nc2ccc(F)cc2F)nc2c(c1=O)SCC2	103%
O=C(Nc1nnc(S(=O)(=O)N2CCCCCC2)s1)c1cccc(Br)c1	102%
COc1cccc(/C=C2\SC(=S)N(CCCC(=O)N3CCOCC3)C2=O)c1	99.8%
O=C(NCCc1cccc(F)c1)C1CC(O)CN1C(=O)Nc1ccccc1 (stereo not given)	94.3%
COCCCN1C(=O)C(CC(=O)NCc2cccs2)CC(C(=O)N2CCOCC2)=C1C (stereo not given)	99.9%
CCN(CC)C(=O)C(C)N1c2cccc3cccc(c23)S1(=O)=O (stereo not given)	98.7%
C=CCn1c2ccccc2c2nnc(SC(CC)C(=O)Nc3nc(C)c(C(=O)OCC)s3)nc21 (stereo not given)	93.3%
CCOC(=O)c1sc(NC(=O)c2sc(C)nc2C)nc1C	96.7%
CCOC(=O)c1c(NC(=O)COC(=O)c2ccc(S(=O)(=O)C(F)F)cc2)sc(C(=O)N(C)C)c1C	100%
COc1ccc(-c2cn3ccsc3n2)cc1	107%
Cc1cc(C)cc(NC(=O)COc2coc(CN3CCN(c4ccccc4)CC3)cc2=O)c1	104%
O=C(c1ccc(CSc2ccccc2)cc1)N1CCCCCC1	105%
Cc1ccc(NC(=O)c2cc3ccccc3o2)cc1	110%
CCOc1ccc(NC(=O)c2nc(SCC)ncc2Cl)cc1	62.8% (active)
COc1ccc(N2CCN(c3ccc([N+](=O)[O-])cc3Cl)CC2)cc1	-9.48% (active)
Nc1ccc2nc3c(=O)[nH]c(=S)[nH]c3nc2c1	19% (active)
CCc1noc(C)c1C(=O)OCC(=O)c1ccc(NC(=O)CC(C)C)cc1	106%
COc1ccc(NC(=O)CCCC(=O)c2ccccc2)cc1	72.9% (active)
NC(=O)c1c(NC(=O)c2ccccc2)sc2c1CCCC2	63.6% (active)

SMILES	binding (percent of control)
CCN1C(=O)[C@H]2[C@@H](c3ccc(C(F)(F)F)cc3)N[C@]3(CCCN(Cc4ccc(Br)cc4)C3=O)[C@H]2C1=O	111%
Cc1cc(C)c([N+](=O)[O-])cc1-c1ccc(/C=N/NC(=O)c2nonc2N)o1	87.1% (active)
Cc1cccc(NC(=O)c2sc3nc(N4CCOCC4)c4c(c3c2N)CCCC4)c1	94.3%
CN(C(=O)COC(=O)c1cc(-c2ccco2)nc2ccccc12)C1CCS(=O)(=O)C1 (stereo not given)	59.4% (active)
CNC(=O)c1ccc(CN(C)C(=O)c2cc(C3CC3)nc3c2cnn3C(C)C)cc1	105%
O=C(CCN1CCCCC1)Nc1ccc(F)c(F)c1	94.7%
O=C(C1=C(O)C(=O)N(Cc2ccccc2)C1c1ccco1)c1ccco1 (stereo not given)	108%
C=CCNC(=O)c1cc(-c2ccccc2O)on1	79.7% (active)
O=C(COC(=O)c1ccc(S(=O)(=O)N2CCCCCC2)cc1)Nc1ccccc1C(F)(F)F	109%
Cc1ccc(C(=O)NC(C)C(c2cccs2)N2CCOCC2)cc1C (stereo not given)	92.7%
COc1ccc(CCNC(=O)c2cnc(Cl)c(Cl)c2)cc1	97.2%
Cc1cnc(C(=O)Oc2cccc(Cl)c2Cl)cn1	-19.6% (active)
CCCCCC(=O)N1C[C@H](O)[C@@H](n2cc(COC(=O)c3ccccc3)nn2)C[C@@H]1c1ccc(C)cc1	102%
Cc1ccc(S(=O)(=O)/N=C2\C=C(NS(=O)(=O)c3ccc(C)cc3)C(=O)c3ccccc32)cc1	97.2%
CC1CCCC(NC(=O)COC(=O)c2ccccc2C(=O)N(C)C2CCCCC2)C1C (stereo not given)	98.5%
COc1cc(-c2nnn(CC(=O)NCc3ccccc3)n2)cc(OC)c1OC	89.3%
COc1cccc(-c2nc(CS(=O)CC(=O)NCc3ccc(F)cc3)c(C)o2)c1 (stereo not given)	93.3%
COc1ccc(-c2nn(-c3ccccc3)cc2/C=C2/SC(=S)N(CCCC(=O)O)C2=O)c(C)c1	104%
C/C(=N/NC(=S)Nc1ccccc1)c1ccc2c(c1)OCO2	98.1%
CCOc1cc(/C=N/NC(=O)c2c(C)nc3ccc(Cl)cn23)ccc1O	108%
Cc1ccc(S(=O)(=O)N2CCOCC2)cc1NC(=O)c1ccncc1	96.3%
COC(=O)Cn1c(=NC(=O)c2cc(OC)c(OC)c(OC)c2)sc2cc(OC)ccc21	88.6% (active)
CCc1ccccc1NC(=O)CN1CCN(C(=O)c2cc(C3CC3)nn2-c2ccccc2)CC1	106%
C=CCOc1cccc(C2C(C(=O)c3ccc(C)o3)=C(O)C(=O)N2CCN2CCOCC2)c1 (stereo not given)	102%
CCc1ccc(NC(=O)Cn2nnc(C(=O)NCc3ccc(OC)cc3)c2N)cc1	106%
CCN(CC)C(=O)C1=C(C)N(Cc2ccc(F)cc2)C(=O)C(CC(=O)NC2CCCC2)C1 (stereo not given)	109%
Cc1nc(-c2ccc(Cl)cc2)sc1C(=O)CBr	63.4% (active)
